In PubChem BioAssay AID1851 (National Center for Advancing Translational Sciences (NCATS), 2009):
“And” between values parts separate entries of the source, which are not always exact repeats. Equal values may be shown once. The whole screen tested about 16,000 compounds, of which about 5,800 (36%) were called active. Not shown: some 23% with an inconclusive outcome. The list shows a part of the results. Values without a mark were called inactive. The call rests on the fitted dose curve; in most records, active means well fitted curve in the direction sought with a large enough effect; inconclusive means small, poorly fitted or top-dose-only effect, or effect the other way; inactive means no such curve, though single readings can be large or run the other way.
On the % scale 0 is the no-effect control and ±100 the full control effect.

The compounds below were run against Cytochrome P450 2C19 (Homo sapiens) (UniProt P33261) (assay: Cytochrome panel assay with activity outcomes). Settings: recombinant CYP, pro-luciferin dealkylation, luminescence, p450-cyp2c19; series mostly up to 57.1 µM; activity, negative = inhibition: at the top concentration.
Sequence of Cytochrome P450 2C19 (Homo sapiens) (P33261 whole entry, looked up): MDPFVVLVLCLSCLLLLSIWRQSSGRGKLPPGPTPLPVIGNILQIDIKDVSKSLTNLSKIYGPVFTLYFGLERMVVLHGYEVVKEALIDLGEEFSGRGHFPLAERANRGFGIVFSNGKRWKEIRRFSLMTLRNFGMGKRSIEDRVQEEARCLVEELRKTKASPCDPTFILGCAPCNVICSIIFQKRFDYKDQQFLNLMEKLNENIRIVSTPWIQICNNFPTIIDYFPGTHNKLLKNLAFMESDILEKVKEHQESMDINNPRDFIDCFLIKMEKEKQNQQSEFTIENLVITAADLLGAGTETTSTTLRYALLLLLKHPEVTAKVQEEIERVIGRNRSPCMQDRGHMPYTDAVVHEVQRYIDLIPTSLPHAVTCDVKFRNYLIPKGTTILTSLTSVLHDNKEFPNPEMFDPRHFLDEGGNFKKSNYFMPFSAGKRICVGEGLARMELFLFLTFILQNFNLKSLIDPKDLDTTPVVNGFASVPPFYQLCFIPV
`CCn1c2ccccc2c2cc(NC(=O)C/C(C)=N/NC(=O)c3ccccc3N)ccc21` was tested, and the AC50 was 2.24 µM (active).
For `CCN1C(=O)CC(N2CCN(CC(=O)NC(C)C)CC2)C1=O` (stereo not drawn), the “activity, negative = inhibition” value was -9.22%.
With `CC[N+](C)(CC)CCOC(=O)C1c2ccccc2Oc2ccccc21` the activity, negative = inhibition was 2.44% [at 25.6 µM].
With `CCOC(=O)c1ccc(S(=O)(=O)Nc2ccc3cn[nH]c3c2)cc1` the AC50 was 3.16 µM (active).
For `O=C(c1cccc(F)c1)N1CCC2(CC1)CN(C(c1ccccc1)c1ccccc1)C2`, the “activity, negative = inhibition” value was 18.4%.
For `CC(C)NC(=O)CC(=O)N/N=C/c1ccc(Br)cc1`, the AC50 was 3.55 µM (active).
With `O=C(Nc1nccs1)C1Cc2ccccc2CN1S(=O)(=O)c1ccc(F)cc1` (stereo not drawn) the AC50 was 0.891 µM (active).
`Cn1c(=O)c(-c2ccc(Cl)cc2)nc2cnc(Nc3ccccc3)nc21` was tested, and the “activity, negative = inhibition” value was 6.65%.
With `FC(F)(F)c1ccccc1-c1nccc(N2CCNCC2)n1` the “activity, negative = inhibition” value was -36.9%.
With `N#Cc1c(Cl)cccc1-n1ccnc1` the AC50 was 8.91 µM (active).
With `O=C(c1cc(-c2ccc(Cl)cc2Cl)on1)N1CCN(C(=O)c2ccco2)CC1` the AC50 was 3.16 µM (active).
For `Cc1ccc(NC(=O)N(Cc2ccco2)C(C)c2ccco2)cc1C` (stereo not drawn), the AC50 was 5.62 µM (active).
`Cc1sc(N)c(C(=O)c2cccc(C(F)(F)F)c2)c1C` was tested, and the “activity, negative = inhibition” value was -19.2%.
For `COc1ccc(CNc2cc(-c3cccnc3)ncn2)c(OC)c1`, the “activity, negative = inhibition” value was -41.7%.
In the case of `COC(=O)C1CCC(C)(C(=O)Nc2ccccc2)C1(C)C` (stereo not drawn), the AC50 is reported as 3.55 µM (active).
For `NNC(=O)CCSc1ccccc1`, the AC50 was 3.98 µM (active).
In the case of `COc1ccc(-c2nc3cnc(OC)nc3n(-c3ccc(OC)cc3)c2=O)cc1`, the “activity, negative = inhibition” value is reported as 19.5%.
For `CN1/C(=C\C(=O)COC(=O)Cn2nnc(-c3ccccc3)n2)C(C)(C)c2ccccc21`, the AC50 was 11.2 µM (active).
For `COCCNc1ncncc1-c1c(C)noc1C`, the “activity, negative = inhibition” value was -39%.
With `COc1ccccc1-c1nc(N(C)Cc2ccco2)c2ccccc2n1` the AC50 was 20 µM (active).
For `CN1Cc2c(C(=O)OC(C)(C)C)ncn2-c2ccsc2C1=O`, the AC50 was 1.26 µM (active).
With `CC1(C)C(=O)N(CCN2CCC(C(=O)c3ccc(F)cc3)CC2)c2ccccc21` the “activity, negative = inhibition” value was -18.1%.
In the case of `CCOC(=O)c1c2c(n3ccccc13)C(=O)c1ccccc1C2=O`, the activity, negative = inhibition is reported as 0.385% [at 11.4 µM].
For `Cc1ccccc1-c1cc(C(=O)Nc2nc3c(s2)CCCC3)c2ccccc2n1`, the AC50 was 4.47 µM (active).
`O=S(=O)(O)[C@@H](CO)c1ccccc1` (tested in a mixture with another compound) gave an activity, negative = inhibition of -9.78% [at 11.4 µM].
For `O=C(O)[C@@H]1[C@@H]2C[C@@H]3[C@@H](OC(=O)[C@@H]31)[C@H]2Br`, the activity, negative = inhibition was -11.8% [at 11.4 µM].
For `CCOC(=O)c1c(C)c(C)n2c1NC(=O)C2`, the activity, negative = inhibition was 1.54% [at 11.4 µM].
With `Cc1cc(C)n(C(=O)CCCCCCCCC(=O)n2nc(C)cc2C)n1` the AC50 was 3.55 µM (active).
Work on `Cc1cc2c(nc1C)CCCCN2C[C@H](C)O/N=C\[C@@H](C)[C@H](OCc1ccccc1)C(C)C` yielded an activity, negative = inhibition of -20.8% [at 11.4 µM].
For `Nc1ccc(-c2sc(N)nc2-c2ccccc2)cc1`, the AC50 was 7.94 µM (active).
In the case of `O=C(O)C1=C/C(=C(/c2ccccc2)c2cc(C(=O)O)c(O)c3ccccc23)c2ccccc2C1=O`, the activity, negative = inhibition is reported as 29% [at 11.4 µM] and -20.5% [at 11.4 µM].
`C=CC[C@@H]1C=C[C@@H](O/N=C\[C@@H](OC)[C@H](C)/C=C\CC(=O)OC)[C@@H](CO)O1` showed an activity, negative = inhibition of -6.92% [at 11.4 µM].
`NC1=N[C@H](c2ccc(Cl)cc2)N(c2ccc(S(=O)(=O)Nc3ncccn3)cc2)C(N)=N1` was tested, and the activity, negative = inhibition was 8.72% [at 11.4 µM].
In the case of `COc1ccc(-n2nnnc2-c2cn(C)nc2C(F)(F)F)cc1`, the AC50 is reported as 2.24 µM (active).
Compound `CC(C)CN=C(N)N=C(N)N` has an activity, negative = inhibition of -8.28% [at 11.4 µM].
`CN(C)CN1C(=O)S/C(=C2/C(=O)N(CN(C)C)c3ccccc32)C1=O` was tested, and the “activity, negative = inhibition” value was 21.4% [at 11.4 µM].
For `CC[N+](CC)(CC)CCOc1ccc(/C=C\c2ccccc2)cc1`, the “activity, negative = inhibition” value was 4.13%.
Work on `O=C(O)[C@@H]1[C@@H](C(=O)NCc2cccnc2)[C@@H]2C=C[C@@H]1O2` yielded an activity, negative = inhibition of 6.83% [at 11.4 µM].
For `CO[C@H]1COC(=O)CCC[C@H](C)[C@H](OC)COC(=O)C/C=C\[C@@H]1C`, the “activity, negative = inhibition” value was -23% [at 11.4 µM].
With `Cc1cc(C)nc(SCC(=O)N/N=C\c2sccc2C)n1` the AC50 was 5.01 µM (active).
For `Cc1c(NCc2cc(Cl)ccc2O)c(=O)n(-c2ccccc2)n1C`, the AC50 was 5.62 µM (active).
For `O=c1c(-c2ccc(F)cc2)nc2cnc(Nc3ccccc3)nc2n1Cc1cccs1`, the “activity, negative = inhibition” value was -8.61%.
With `CC(C)[C@H](N)c1nnc(SCc2ccc(Cl)cc2)o1` the AC50 was 0.178 µM (active).
For `C1CCC(C(C[C@@H]2CCCCN2)C2CCCCC2)CC1`, the activity, negative = inhibition was -2.64% [at 25.6 µM].
`C/C(=N\OC(=O)NC1CCCCC1)c1sc(-c2ccccc2)nc1C` was tested, and the AC50 was 5.62 µM (active).
In the case of `Cc1cccc(NC(=O)CSc2nc(-c3ccccc3)c(C#N)c(=O)[nH]2)c1C`, the AC50 is reported as 14.1 µM (active).
For `C=CCSC1=Nc2sccc2C2=NC(=O)CN12`, the AC50 was 7.94 µM (active).
`CCOc1ccc(-n2cc(C(=O)NCc3ccco3)c3cc(OC)c(OC)cc3c2=O)cc1` was tested, and the “activity, negative = inhibition” value was -15.5%.
With `CC1CN(C(=O)c2cc3c(s2)CCC3)CC(C)O1` (stereo not drawn) the AC50 was 14.1 µM (active).
With `Cc1nc2cnc(N(C)C)nc2n(Cc2ccc(F)cc2)c1=O` the AC50 was 1.58 µM (active).
With `C=CC[C@@H]1C=C[C@H](O/N=C(\C)CCN2CCc3nc(-c4ccccc4)c(-c4ccccc4)cc3C2)[C@H](CO)O1` the activity, negative = inhibition was -25.6% [at 11.4 µM].
With `CC(C)C(=O)N1CCN(c2ccccc2NC(=O)c2cccc(Cl)c2)CC1` the AC50 was 14.1 µM (active).
In the case of `COC(=O)[C@@]1(Cc2ccc(F)cc2)[C@@H]2C(=CC(=O)[C@H]2CC(=O)C(=O)N2CCCC2)CN1C(=O)c1ccccc1`, the AC50 is reported as 31.6 µM (active).
In the case of `COc1ccc(-n2c(=O)c(-c3ccc(F)c(F)c3)nc3cncnc32)cc1`, the “activity, negative = inhibition” value is reported as -25.4%.
With `COCCn1c(=O)c(-c2ccc(Cl)cc2)nc2cnc(Nc3ccccc3)nc21` the “activity, negative = inhibition” value was 16.1%.
With `O=C(CSc1nc2ccccc2s1)Nc1nccs1` the AC50 was 1.58 µM (active).
With `CO[C@@H]1COC(=O)[C@H]2CCCN2C(=O)[C@@H](C)COC(=O)C/C=C\[C@H]1C` the activity, negative = inhibition was 91.7% [at 11.4 µM].
`COc1ccc2[nH]cc(CCNc3ccnc(-c4cccc(NS(C)(=O)=O)c4)n3)c2c1` was tested, and the AC50 was 10 µM (active).
